# Results taken from the supplement of paper PMC13380429.
# A number with no mark means an inactive call.
# System: Vero E6 infected with SARS-CoV-2
# Assay: inhibition of SARS-CoV-2 cytopathic effect; higher = more antiviral protection, active = above 15
# Conditions: 48 h
Compound,inhibition of SARS-CoV-2 cytopathic effect (1 nM) [%],inhibition of SARS-CoV-2 cytopathic effect (8.33 nM) [%],inhibition of SARS-CoV-2 cytopathic effect (100 nM),inhibition of SARS-CoV-2 cytopathic effect (833.33 nM),inhibition of SARS-CoV-2 cytopathic effect (10000 nM)
CCCS(=O)(=O)Nc1ccc(F)c(C(=O)c2c[nH]c3ncc(-c4ccc(Cl)cc4)cc23)c1F [vemurafenib],3.98,1.81,-0.86%,2.45%,4.29%
COCC1(CO)C(=O)C2CCN1CC2 (stereo not given),-1.69,-1.26,-0.44%,-0.13%,4.84%
Clc1ccc(C(Cn2ccnc2)OCc2c(Cl)cccc2Cl)c(Cl)c1 (stereo not given) [isoconazole],0.43,0.08,1.75%,1.3%,-2.37%
NCC(=O)O,1.39,-0.35,1.12%,-1.32%,0.49%
CCCC[C@@H](C=O)NC(=O)[C@H](CC(C)C)NC(=O)OCc1ccccc1 [calpeptin],-1.61,-1.53,-2.86%,14.7%,66.9% (active)
C[C@H](Oc1cc(-c2cnn(C3CCNCC3)c2)cnc1N)c1c(Cl)ccc(F)c1Cl [crizotinib-(S)],0.35,-0.2,-0.33%,-0.47%,54.7% (active)
N#CC(C#N)=Cc1ccc(O)c(O)c1 [tyrphostin-AG-18],2.32,2.46,0.83%,0.73%,0.85%
N=C(N)NCCCC[C@@H]1NC(=O)CCSSC[C@@H](C(N)=O)NC(=O)[C@@H]2CCCN2C(=O)[C@H](Cc2c[nH]c3ccccc23)NC(=O)[C@H](CC(=O)O)NC(=O)CNC1=O [eptifibatide],-0.98,8.08,3.25%,2.75%,-2.38%
COc1ccc(C(=O)Nc2c(Cl)cncc2Cl)cc1OC1CCCC1 [piclamilast],-1.88,-0.22,0.16%,-2.24%,-0.91%
CCS(=O)(=O)N1CCC([C@@H](C)n2c(C)c(C(=O)NCc3c(OC)cc(C)[nH]c3=O)c3ccccc32)CC1,0.38,2.34,0.88%,0.2%,-1.12%
Nc1ncnc2c1ncn2[C@@H]1O[C@H](CO)[C@@H](O)[C@H]1O [adenosine],2.02,3.5,0.67%,-1.84%,1.06%
CO[C@H](C(=O)[C@@H](O)[C@@H](C)O)[C@@H]1Cc2cc3cc(O[C@H]4C[C@@H](O[C@H]5C[C@@H](O)[C@H](O)[C@@H](C)O5)[C@@H](O)[C@@H](C)O4)c(C)c(O)c3c(O)c2C(=O)[C@H]1O[C@H]1C[C@@H](O[C@H]2C[C@@H](O[C@H]3C[C@](C)(O)[C@H](O)[C@@H](C)O3)[C@H](O)[C@@H](C)O2)[C@H](O)[C@@H](C)O1 [plicamycin],2.66,3.18,3.85%,-3.43%,-7.42%
CCCCCS(=O)(=O)CCCCCCCCCCn1c(-c2ccc(O)cc2)c(C)c2cc(O)ccc21,1.18,-2.92,-0.42%,-1.6%,-5.93%
c1ccc2cc(C3=NCCN3)ncc2c1,1.6,1.22,2.06%,-0.28%,1.35%
Cc1ccc(C(=O)N(CCCN)[C@@H](c2nc3cc(Cl)ccc3c(=O)n2Cc2ccccc2)C(C)C)cc1 [ispinesib],0.51,-1.24,-2%,-2.99%,-4.72%
CN(NC(=O)CC(=O)NN(C)C(=S)c1ccccc1)C(=S)c1ccccc1 [elesclomol],1.66,2.35,18% (active),19.7% (active),36.4% (active)
C=C[C@@H]1C[C@]1(NC(=O)[C@@H]1C[C@@H](Oc2ncc(OC)c3ccc(Cl)cc23)CN1C(=O)[C@@H](NC(=O)OC(C)(C)C)C(C)(C)C)C(=O)NS(=O)(=O)C1CC1 [asunaprevir],-0.2,0.38,3.96%,2.81%,-1.88%
O=C(O)Cc1cccc(OCCCN(Cc2cccc(C(F)(F)F)c2Cl)CC(c2ccccc2)c2ccccc2)c1,0.26,0.75,2.25%,0.38%,8.79%

Compound,inhibition of SARS-CoV-2 cytopathic effect (1 nM) [%],inhibition of SARS-CoV-2 cytopathic effect (8.33 nM) [%],inhibition of SARS-CoV-2 cytopathic effect (100 nM),inhibition of SARS-CoV-2 cytopathic effect (833.33 nM),inhibition of SARS-CoV-2 cytopathic effect (10000 nM)
CO[C@@]1(NC(=O)CSCC#N)C(=O)N2C(C(=O)O)=C(CSc3nnnn3C)CS[C@@H]21 [cefmetazole],1.84,1.39,1.15%,2.93%,2.49%
CN(C)CCc1c[nH]c2ccc(C[C@H]3COC(=O)N3)cc12 [zolmitriptan],-2.55,2.01,-1.58%,-2.13%,-2.93%
COc1cc2c(=O)c(-c3ccc(O)cc3)coc2cc1O [glycitein],1.2,-0.34,-0.96%,-2.13%,-1.58%
CC1(C)O[C@@H]2C[C@H]3[C@@H]4C[C@H](F)C5=CC(=O)C=C[C@]5(C)[C@H]4[C@@H](O)C[C@]3(C)[C@]2(C(=O)CO)O1 [flunisolide],-0.25,0.14,-1.38%,-0.29%,-0.97%
COc1ccc(N2CCOCC2)c2sc(NC(=O)N3CCC(C)(O)CC3)nc12 [tozadenant],1.95,8.03,-0.04%,-0.08%,-2.66%
CCC1NC(=O)c2cc(S(N)(=O)=O)c(Cl)cc2N1 (stereo not given) [quinethazone],-8.29,-6.61,-4.32%,-5.24%,-5.16%
COc1ccc2c(NC(=O)Nc3cccc(C(F)(F)F)n3)ccnc2c1,1.28,1.81,2.91%,10.2%,11.1%
CCOC(=O)c1cncn1[C@H](C)c1ccccc1 [etomidate],0.18,-0.71,-2.47%,1.97%,0.06%
Cc1cc(C)c(Nc2ccnc(Nc3ccc(C#N)cc3)n2)c(C)c1 [dapivirine],-0.02,-0.53,0.06%,2.16%,-8.23%
CC(C)C1=C2[C@H]3CC[C@@H]4[C@@]5(C)CC[C@H](OC(=O)CC(C)(C)C(=O)O)C(C)(C)[C@@H]5CC[C@@]4(C)[C@]3(C)CC[C@@]2([C@@H](O)CN(CCN(C)C)Cc2ccc(Cl)cc2)CC1=O,-0.51,1.17,-0.05%,0.73%,-1.86%
C=CC(N)CCC(=O)O (stereo not given) [vigabatrin],-9.39,-9.03,-9.5%,-11%,-9.82%
COC(=O)[C@H](CC(C)C)NC(=O)c1ccc(NC[C@@H](N)CS)cc1-c1cccc2ccccc12,-1.19,4.63,-0.9%,-1.25%,-4.69%
CC(C)(O)CNc1nc(Nc2ccnc(C(F)(F)F)c2)nc(-c2cccc(C(F)(F)F)n2)n1 [enasidenib],-2.39,-0.28,-1.11%,-2.37%,-1.07%
CN(C)CCOC(C)(c1ccccc1)c1ccccn1 (stereo not given) [doxylamine],-1.38,-0.13,-1.73%,1.53%,1.43%
Cc1c(C(=O)NC2CCCCC2)sc2nc3ccc(N)cc3n12,0.16,-2.6,-1.92%,-0.52%,0.2%
C[N+](C)(C)CC(O)CC(=O)[O-] (stereo not given) [carnitine-(D/L)],-1.88,-0.98,0.43%,3.52%,5.12%
CC[C@H]1OC(=O)[C@H](C)[C@@H](O[C@H]2C[C@@](C)(OC)[C@@H](O)[C@H](C)O2)[C@H](C)[C@@H](O[C@@H]2O[C@H](C)C[C@H](N(C)C)[C@H]2O)[C@](C)(O)C[C@@H](C)CN(C)[C@H](C)[C@@H](O)[C@]1(C)O [azithromycin],0.31,1.86,2%,0.56%,0.92%
O=c1c(-c2ccc(O)cc2)coc2cc(O)ccc12 [daidzein],0.46,0.3,0.05%,-0.66%,-1.03%
